Measurements published in PubChem BioAssay AID2284350 (EPA ToxCast).
Inconclusive results are not listed. Calls of active or inactive are those of the source. The calls were made as follows: active = hit-call score of the fitted dose curve at least 0.9, where 1 is the maximum; inconclusive = response in the unintended direction; inactive = score below 0.9.

These molecules were tested on zebrafish Peroxisome Proliferator-activated Receptor alpha (PPARa), gene 563298 (assay: ATG_zfPPARa_EcoTox2: Attagene TRANS-FACTORIAL EcoTox-2 HepG2 Assay for zebrafish Peroxisome Proliferator-activated Receptor alpha (PPARa)).
Protocol: ATG_EcoTox2 is a cell-based, multiplexed assay created by modifying the existing Attagene TRANS-FACTORIAL system to include a panel of nuclear receptors from some or all the following species: human (Homo sapiens), african clawed frog (Xenopus laevis), rainbow trout (Oncorhynchus mykiss), japanese medaka (Oryzias latipes), and zebrafish (Danio rerio). The ECOTOX2-FACTORIAL format uses HepG2, a human liver cell line, with measurements taken at 24 hours after chemical dosing in a 24-well plate. ATG_zfPPARa_EcoTox2 is one of 29 assay components calculated in the ATG_EcoTox2 assay. It is designed to make measurements of mRNA induction, a form of inducible reporter, as detected with fluorescence intensity signals by Reverse transcription polymerase chain reaction (RT-PCR) and Capillary electrophoresis technology.The assay endpoint ATG_zfPPARa_EcoTox2 was analyzed in the positive analysis fitting direction relative to DMSO as the negative control and baseline of activity. Using a type of inducible reporter, measures of mRNA for gain-of-signal activity can be used to understand the reporter gene at the transcription factor-level as they relate to the gene PPARa. Furthermore, this assay endpoint can be referred to as a primary readout, because this assay has produced multiple assay endpoints where this one serves a reporter gene function. To generalize the intended target to other relatable targets, this assay endpoint is annotated to the nuclear receptor intended target family, where the subfamily is non-steroidal.
Human liver HepG2 cells are transiently transfected with multiple reporter transcription units (MRTUs) in 6-well plates using FuGene 6 reagent (Roche; 3 ml FuGene/1 mg DNA). The MRTU constructs are regulated by a cis-regulating element (promoter). Each RTU expresses a GAL4-UAS that regulates the transcription of a nearby target reporter gene sequence. A major difference between the CIS and TRANS system is that in CIS activities of endogenous TFs are measured, whereas the TRANS assay evaluates changes in activities of exogenous, chimeric NR-Gal4 proteins. […] At the end of 24 hour incubation, total RNA was isolated using TriZol reagent (Invitrogen). The isolated RNA is then reverse-transcribed using oligo(dT) primer and Mo-MLV reverse transcriptase (Invitrogen) with DNAse I (Ambion) treatment for 30 min. The one-tenth of the produced cDNA was amplified by PCR using Taq DNA polymerase (Invitrogen) and two reporter sequence-specific primers. The PCR products were fluorescently labeled by primer extension with 6-arboxyfluorescein (6-FAM) 5'-labeled reporter sequence-specific primer (2 min at 95 C, 20 s at 68 C and 10 min at 72 C) and these products were digested with 5U of HpaI (New England Biolabs) for 2h at 37 C. The fragments were purified using Qiaquick PCR columns (Qiagen), analyzed on an ABI 3130xL genetic analyzer (Applied Biosystems) with peak positions identified by using a set of X-rhodamine (ROX)-labeled MapMarker1000 molecular weight standards (BioVentures). The raw capillary electrophoresis data was processed using Attagraph software (Attagene).

SMILES	outcome	AC50
O=S(=O)(O)C(F)(F)C(F)(F)C(F)(F)C(F)(F)C(F)(F)C(F)(F)F	inactive	
O=P(Oc1ccccc1)(Oc1ccccc1)Oc1ccccc1	inactive	
O=C(O)C(F)(F)C(F)(F)C(F)(F)C(F)(F)C(F)(F)C(F)(F)C(F)(F)F		52.7 µM (active)
CCCCOCN(C(=O)CCl)c1c(CC)cccc1CC	inactive	
[Cl][Sn]([c]1ccccc1)([c]1ccccc1)[c]1ccccc1	inactive	
